Hits are enriched below; roughly 3.8% of the tested compounds scored in any of these assays.
NTR1 ag = activates human neurotensin receptor 1 | activation, % at 20 µM | NTR1-U2OS beta-arrestin-GFP spot imaging, agonist mode | 330,000 compounds, 0.17% hits;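 active = activation at or above 40% of the spot to cytoplasm intensity ratio, with at least 20 cells analyzed; inconclusive = wells under 20 cells, flagged as cytotoxic or low count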
Bfl-1 A1 inh = inhibitors of the anti-apoptotic protein A1, read as caspase activation. 330,000 compounds, 0.066% hits. MEF A1-2A-BIM cells, Caspase-Glo 3/7 luminescence, 3 h; percent of clofoctol response, vehicle zero. caspase activation, % (test concentration not listed);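 active = over half of replicate activation scores above 10%, or exactly half above 10 with the replicate mean above 10; inconclusive = replicate mean below 10 yet half the replicates above 10; inactive = over half of replicates below 10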
697 NFkB inh = inhibitors of the PMA/ionomycin-induced NF-kB reporter in 697 B cells. inhibition, % at 4 µM. 330,000 compounds, 0.33% hits. 697 B-cell NF-kB luciferase reporter, 16 h; in the data active = inhibition above about 35%
Mdm2 MdmX PPI = inhibitors of human Mdm2/MdmX interaction. SaOS-2 split-luciferase Mdm2/MdmX complementation, luminescence. O15151+Q00987. 330,000 compounds, 3% hits. inhibition, % at 8 µM;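 active = inhibition of at least 50% at 8 µM in the primary screen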
Jurkat NFkB inh = lowers PMA/ionomycin-induced NF-kB signal in Jurkat cells; PMA/ionomycin-induced NF-kB luciferase reporter, luminescence; inhibition, % at 4 µM; AID 435003; 330,000 compounds, 0.53% hits; in the data active = inhibition above about 50%
Beta apoptosis = beta cell apoptosis inhibition; AID 435005; protection from apoptosis, % (concentration not given with the values); 300,000 compounds, 0.8% hits; INS-1E cytokine-induced death, ATP luminescence, 48 h; percent of positive-control rescue, neutral wells zero;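 active = Every replicate reaches about 75%, or at least half do and their mean reaches it too, limit read from the data; inconclusive = At least half of replicates reach the limit but their mean does not; inactive = Under half of replicates reach the limit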;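 also: higher means more ATP so stronger rescue from cytokine killing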
Mdm2 MdmX conf = human Mdm2/MdmX binding inhibition, confirmed. shares compounds with Mdm2 MdmX PPI. luminescent assay. inhibition, % at 8 µM. 10,000 compounds, 55% hits. AID 489028; in the data active = inhibition above about 40%
Full FLuc ctr = inhibits full-length luciferase, flagging false Mdm2/MdmX hits; shares compounds with Mdm2 MdmX PPI; SaOS-2 full-length luciferase counterscreen, luminescence; inhibition, % at 8 µM; 6,200 compounds, 77% hits; AID 504607;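 active = mean inhibition at 8 µM reaching about 37%, which flags the compound as non-specific, limit read from the data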;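 also: p53-null SaOS-2 cells with luciferase driven by a doxycycline-inducible promoter; compound on cells about two nights before reading with doxycycline added after day one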
Large screens that a line does not name were inactive (follow-up assays come after a bar, where shown).

O=C(CC(c1ccccc1)c1ccccc1)Nc1ccc(Cl)cn1	Mdm2 MdmX PPI 59 | Mdm2 MdmX conf 53 | Full FLuc ctr 61
N#CC1=C(N)Oc2cc(N)ccc2C1c1ccc(F)cc1 (centres undefined)	none
O=S(=O)(c1cccc(F)c1)N1CCN(C(=S)NCC2CCCO2)CC1 (centres undefined)	none
CC(C)[C@@H](N)C(=O)NC[C@H]1O[C@@H](n2cnc3c(N)ncnc32)[C@H](O)[C@@H]1O	none (no result: Bfl-1 A1 inh, Jurkat NFkB inh, Beta apoptosis)
Oc1c(N=NC(=S)Nc2ccccc2F)c2ccccc2n1Cc1cccc(Cl)c1	Mdm2 MdmX PPI 59 | Mdm2 MdmX conf inactive
CN(CC(=O)Nc1ccc(Cl)cc1)C(=O)CNC(=O)c1cccs1	none
C(=N\Nc1nc2ccccc2[nH]1)/c1ccncc1	none (no result: Beta apoptosis)
C=CCNC(=S)Nc1sc2c(c1C(=O)OCC)CCN(C(=O)OCC)C2	none
CCOC(=O)c1c(S(=O)(=O)Nc2ccc(C)cn2)c(C)n(C)c1C	none
CCN(C(=O)c1cc2c(=O)[nH]c3ccc(C)cc3c2s1)c1ccccc1C	Mdm2 MdmX PPI 57 | Mdm2 MdmX conf inactive
Cc1sc2ncnc(N3CCC(C)CC3)c2c1C	none
Cc1ccc(N2C(=O)CC(Sc3nc4ccccc4o3)C2=O)cc1Cl (centres undefined)	Mdm2 MdmX PPI 89.2 | Mdm2 MdmX conf inactive
O=C(Nc1nc2cc3c(cc2s1)OCCO3)c1ccco1	Mdm2 MdmX PPI 71 | Mdm2 MdmX conf 68 | Full FLuc ctr 74
O=C(NCc1cccc(C(F)(F)F)c1)N1CCN(C(=O)c2ccccc2)CC1	none
COc1ccc(-c2ccc(=O)n(CC(=O)Nc3cccc(O)c3)n2)cc1OC	Mdm2 MdmX PPI 55 | Mdm2 MdmX conf 55 | Full FLuc ctr 108
COc1cccc2c1OC1(C)CC2N(C(=O)c2ccco2)C(=S)N1c1ccc(F)cc1 (centres undefined)	Mdm2 MdmX PPI 65 | Mdm2 MdmX conf 53 | Full FLuc ctr 70
C=CCC(Nc1ccccc1)C12C=CC(O1)C(C(=O)OC)=C2C(=O)OC (centres undefined)	Mdm2 MdmX PPI 89 | Mdm2 MdmX conf 46 | Full FLuc ctr inactive
Cc1ccc(OCC(=O)NC(C)c2ccc(Cl)c(Cl)c2)c([N+](=O)[O-])n1 (centres undefined)	none
Cc1ccc(C(=O)N2C(CC(=O)Nc3ccc(Cl)cc3)C(=O)NC3CCCCC32)cc1 (centres undefined)	Mdm2 MdmX PPI 54 | Mdm2 MdmX conf 55 | Full FLuc ctr inactive
CCOCCc1nn2c(=O)cc(CSCC(=O)Nc3cc(C)cc(C)c3)nc2s1	none
O=C(Cn1cnc2c(nnn2Cc2ccc(F)cc2)c1=O)Nc1ccc2c(c1)OCCO2	Mdm2 MdmX PPI 71 | Mdm2 MdmX conf inactive
O=C(NCc1csc2ccccc12)Nc1cc(Cl)cc(Cl)c1	Mdm2 MdmX PPI 69.1 | Mdm2 MdmX conf inactive
O=C(CCl)N(c1ccccc1)c1c[nH]c2ccccc12	Mdm2 MdmX PPI 100 | Mdm2 MdmX conf 99 | Full FLuc ctr 52
CCOc1ccc(S(=O)(=O)N(CC)CC)cc1NC(=O)c1ccc(N2CCCC2=O)cc1	none
COCCn1c(C)cc(C(=O)COC(=O)c2ccc(Cl)c(S(N)(=O)=O)c2)c1C	none
O=C(N=Nc1c(O)n(Cc2ccccc2)c2ccccc12)c1ccc(O)cc1	none
Cc1cc(/C=C2/C(=O)NN(c3ccccc3)C2=O)c(C)n1-c1cccc(O)c1	Mdm2 MdmX PPI 73.0 | Mdm2 MdmX conf 71.9 | Full FLuc ctr 122.0
CC(C)NS(=O)(=O)c1ccc(NC(=O)C(C)OC(=O)CCC2CCCC2)cc1 (centres undefined)	none
